The values that follow come from PubChem BioAssay.

The structures appear in SMILES notation. Activity calls are given as the source filed them.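 The calls were made as follows, unless noted: active = inhibition at or above 50% at 10 µM; inactive = inhibition below 50%.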

Experiment [1] can be described thus: inhibitors of TNFa-induced NFkB p65 translocation, primary screen, imaging, HUVEC, MLSMR starter and 10KST1 sets (AID 438;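 active = inhibition above 20% together with a positive visual image hit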;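 also: compound added about 3h40 before a 20 min TNFalpha stimulation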;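 as to inhibition: signal is the nuclear over cytoplasmic p65 intensity ratio per well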). The settings on record: HUVEC TNFa-induced p65 nuclear translocation; cell count: measured here: nuclei count (cytotoxicity indicator), at 2.08 µM; inhibition: at 2 µM, stronger effect = higher value, 0% TNFa-plus-vehicle, 100% no-TNFa wells.
Experiment [2] in a line: inhibitors of mutant huntingtin aggregation, primary screen, imaging, exon1htt(103Q)mCFP cells, high-content imaging (AID 483;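 active = visual image review flags a hit and inhibition of aggregation exceeds 20%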;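 also: compound exposure lasted 3 days before fixation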;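 as to nuclei count: percent of the per-plate median nuclei count of sample wells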). The note with it: exon1htt(103Q)mCFP cell line, aggregate imaging, at 2 µM; inhibition of aggregation: stronger effect = higher value; nuclei count: measured here: cell count, toxicity.
Experiment [3] is described as follows: inhibitors of E-selectin induction by TNFa, primary screen, imaging, HUVEC, immunofluorescence, MLSMR starter and 10KST1 sets (AID 487;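 active = visually confirmed hit in the image check and inhibition above 20%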;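 as to inhibition: signal is fraction of cell area covered by stained E-selectin grains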;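 as to nuclei count: 100% = median nuclei count of all wells on the same plate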). The settings on record: HUVEC TNFalpha-induced E-selectin immunofluorescence imaging, at 2 µM; inhibition: stronger effect = higher value; nuclei count: measured here: cell number, toxicity.
For experiment [4], the target named is Voltage-gated potassium channel subunit beta-2 (Rattus norvegicus) (UniProt P62483). As to the kind of experiment: KvBeta enzyme negative modulators, primary screen, biochemical, NADPH fluorescence (AID 622;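 active = fluorescence slope higher than the sample average by over 3 SD, cut at about -0.22 in these data, passing the limit was not always enough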;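 also: slope of raw intensity against log time taken from 70 to 1610 s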). The settings on record: recombinant KvBeta, 4-cyanobenzaldehyde reduction, at 10 µM, stronger effect = higher value.
Experiment [5] shares this target. Briefly: KvBeta positive modulators, primary screen, biochemical, NADPH fluorescence (AID 623;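 active = NADPH fluorescence slope more negative than the mean of all samples by about 3 SD, 99.7% confidence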;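 also: fluorescence intensity change per second fitted from 20 to 320 s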). The settings on record: Recombinant KvBeta, NADPH fluorescence decrease slope, 10 min; at 10 µM; stronger effect = lower value.
The target in experiment [6] is Alpha-2C adrenergic receptor (Homo sapiens) (UniProt P18825). Briefly: modulators of alpha2C/GIRK thallium flux, primary screen, cell-based, HEK293 alpha2C/GIRK1/2 (AID 624;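 active = fluorescence slope after compound addition differing from the mean of all screened samples at 99.7% confidence, in either direction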;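 also: slope of fluorescence ratio to pre-addition baseline per second over 15 to 24 s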). The settings on record: thallium flux BTC fluorescence, at 10 µM, actives lie on both sides.
A short description of experiment [7]: inhibitors of Sendai virus-induced IRF3 signaling, primary screen, TLR/RLR signaling modifier project, cell-based, Sendai virus stimulus, luciferase, 10K MLSCN set (AID 602276).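 Also: firefly luciferase from ISG56 promoter only with Renilla not read in this screen; 0% = Sendai virus plus DMSO and 100% = medium plus DMSO without virus.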 The note with it: HEK293 RL24 IRF3 luciferase reporter, at 10 µM, stronger effect = higher value.
The nature of experiment [8]: inhibitors of poly I:C-induced TLR3 signaling, primary screen, cell-based, poly I:C stimulus, luciferase, 10K MLSCN set (AID 602277;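 active = inhibition of the reporter signal at or above 50%; inactive = inhibition below 50%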). The note with it: HEK293-TLR3 RL24 IRF3 luciferase reporter, at 10 µM, stronger effect = higher value.

Alpha-2C adrenergic receptor (Homo sapiens), sequence (P18825 whole entry, looked up): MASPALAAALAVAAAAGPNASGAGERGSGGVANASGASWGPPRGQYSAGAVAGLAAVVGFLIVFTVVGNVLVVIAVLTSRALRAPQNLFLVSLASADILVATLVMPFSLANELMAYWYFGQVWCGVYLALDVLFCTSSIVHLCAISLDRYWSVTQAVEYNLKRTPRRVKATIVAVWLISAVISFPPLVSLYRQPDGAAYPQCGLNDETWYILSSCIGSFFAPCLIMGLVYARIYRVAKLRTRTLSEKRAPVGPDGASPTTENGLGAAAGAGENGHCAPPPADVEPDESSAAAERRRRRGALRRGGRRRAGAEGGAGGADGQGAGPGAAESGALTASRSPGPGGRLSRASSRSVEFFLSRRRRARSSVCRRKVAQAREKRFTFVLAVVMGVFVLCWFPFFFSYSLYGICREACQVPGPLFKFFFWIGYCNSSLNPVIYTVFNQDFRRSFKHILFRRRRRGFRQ
Voltage-gated potassium channel subunit beta-2 (Rattus norvegicus), sequence (P62483 whole entry, looked up): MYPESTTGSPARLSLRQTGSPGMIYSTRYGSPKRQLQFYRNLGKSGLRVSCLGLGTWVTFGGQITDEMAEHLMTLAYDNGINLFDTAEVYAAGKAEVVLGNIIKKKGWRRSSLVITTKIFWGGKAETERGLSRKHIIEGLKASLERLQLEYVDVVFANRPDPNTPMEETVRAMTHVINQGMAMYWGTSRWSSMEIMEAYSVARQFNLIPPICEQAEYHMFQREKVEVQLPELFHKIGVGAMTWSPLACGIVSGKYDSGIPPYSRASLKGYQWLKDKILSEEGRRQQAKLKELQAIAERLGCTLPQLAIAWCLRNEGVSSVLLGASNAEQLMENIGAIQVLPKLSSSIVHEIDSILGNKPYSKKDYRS

For the compound `Cc1sc(NC(=O)CSc2nc(N)n(CC(=O)c3ccccc3)n2)c(C#N)c1C`, the cell count in experiment [1] amounted to 403. Besides, the inhibition in experiment [1] is -0.8% (inactive); in experiment [3], -61.6% (inactive); in experiment [7] it was -14.5% (inactive); in experiment [8] it was -21.2% (inactive). In addition, the inhibition of aggregation in experiment [2] was -21.4% (inactive). Moreover, the nuclei count in experiment [2] and in experiment [3] was 111% throughout. The fluorescence slope in experiment [4] is -0.612 (inactive). For the same compound, in experiment [5], the NADPH fluorescence slope was -2.1e-05 (inactive). Also, the slope in experiment [6] is 0.00622 (inactive).

With `COC(=O)c1ccccc1S(=O)(=O)NC(=O)c1ccccc1`, the cell count in experiment [1] came to 368. Besides, the inhibition was -2.8% (inactive) in experiment [1], -26% (inactive) in experiment [3], 13.5% (inactive) in experiment [7] and 24.3% (inactive) in experiment [8]. Moreover, the inhibition of aggregation in experiment [2] was -12.4% (inactive). Besides, the nuclei count in experiment [2] was 96.8%; in experiment [3] it was 114%. In experiment [4], the fluorescence slope is -0.593 (inactive). Besides, the NADPH fluorescence slope in experiment [5] was -3.3e-08 (inactive). In addition, the slope in experiment [6] was 0.00588 (inactive).

As for `CCC(C(=O)N1CCc2cc(OC)c(OC)cc2C1)c1ccccc1` (centres undefined), the cell count in experiment [1] was determined as 598. Moreover, the inhibition in experiment [1] was 5% (inactive); in experiment [3], 11.7% (inactive); in experiment [7], 3.51% (inactive); in experiment [8] it was 6.78% (inactive). Also, in experiment [2], the inhibition of aggregation is -8.2% (inactive). The results for the nuclei count in experiment [2] and in experiment [3] were 88.6% and 103%, respectively. Moreover, the fluorescence slope in experiment [4] was -0.478 (inactive). Also, the NADPH fluorescence slope in experiment [5] is 5.9e-06 (inactive). Further, the slope in experiment [6] is 0.00474 (inactive).

For `COc1cccc(-c2nnc(SCC(N)=O)n2-c2ccc(Cl)cc2)c1`, the cell count in experiment [1] came to 327. Besides, the inhibition is -6.5% (inactive) in experiment [1], -60.5% (inactive) in experiment [3], 8.3% (inactive) in experiment [7] and 13.1% (inactive) in experiment [8]. The inhibition of aggregation in experiment [2] was -11.9% (inactive). Moreover, the nuclei count in experiment [2] came to 107%; in experiment [3] it was 94.5%. Also, the fluorescence slope in experiment [4] was -0.495 (inactive). Moreover, the NADPH fluorescence slope in experiment [5] was -0.000142 (inactive). Besides, in experiment [6], the slope is 0.00431 (inactive).

With `Cc1ccc(-c2cn3nc(C)c(C)nc3n2)cc1`, the cell count in experiment [1] worked out at 778. For the same compound, the inhibition in experiment [1] was -23.3% (inactive); in experiment [3], -35.5% (inactive); in experiment [7] it was 20% (inactive); in experiment [8], 1.39% (inactive). The inhibition of aggregation in experiment [2] is -5.7% (inactive). In addition, the nuclei count in experiment [2] came out at 119%; in experiment [3], 121%. Moreover, the fluorescence slope in experiment [4] was -0.007 (active). For the same compound, the NADPH fluorescence slope in experiment [5] is -3.4e-06 (inactive). For the same compound, the slope in experiment [6] is 0.00494 (inactive).

Turning to `CC1CN(C(=O)CSc2nnc(-c3ccc(Cl)cc3)n2C)CC(C)O1` (centres undefined), the cell count in experiment [1] turned out to be 345. Moreover, the inhibition in experiment [1] is 1.1% (inactive); in experiment [3] it was -122% (inactive); in experiment [7], -5.39% (inactive); in experiment [8], -17.3% (inactive). Also, the inhibition of aggregation in experiment [2] was -13.2% (inactive). Besides, the nuclei count in experiment [2] worked out at 91.5%; in experiment [3], 124%. The fluorescence slope in experiment [4] was -0.275 (inactive). For the same compound, in experiment [5], the NADPH fluorescence slope is -3.8e-05 (inactive). For the same compound, in experiment [6], the slope was 0.00669 (inactive).

For the compound `Cc1ccc(C2Nc3ccccc3-c3nc4ccccc4n32)o1` (centres undefined), the cell count in experiment [1] amounted to 741. For the same compound, the inhibition is 6.8% (inactive) in experiment [1], -26.5% (inactive) in experiment [3], -46.2% (inactive) in experiment [7] and -110% (inactive) in experiment [8]. In addition, the inhibition of aggregation in experiment [2] is 3.8% (inactive). Moreover, the nuclei count in experiment [2] was determined as 88.4%; in experiment [3], 80.6%. Further, the fluorescence slope in experiment [4] is -0.475 (inactive). In experiment [5], the NADPH fluorescence slope is -2.2e-05 (inactive). Further, the slope in experiment [6] is 0.00364 (inactive).

For the compound `Cc1ccc(-n2ncc3c(=O)[nH]c(SC(C)C)nc32)cc1`, in experiment [1], the cell count was 716. Besides, the inhibition was -23.9% (inactive) in experiment [1], -18.4% (inactive) in experiment [3], 7.08% (inactive) in experiment [7] and 21.6% (inactive) in experiment [8]. The inhibition of aggregation in experiment [2] is 2.6% (inactive). The values for the nuclei count in experiment [2] and in experiment [3] were 82.4% and 126%, respectively. In experiment [4], the fluorescence slope was -0.455 (inactive). In experiment [5], the NADPH fluorescence slope is -4.4e-06 (inactive). For the same compound, the slope in experiment [6] is 0.0066 (inactive).

As for `Cn1cnc2c1c(=O)n(Cc1cccc(Br)c1)c(=O)n2C`, in experiment [1], the cell count was 320. Further, the inhibition in experiment [1] was 1.4% (inactive); in experiment [3] it was -17.1% (inactive); in experiment [7], 14.2% (inactive); in experiment [8], 14.4% (inactive). The inhibition of aggregation in experiment [2] is 9.8% (inactive). Besides, the nuclei count worked out at 113% in experiment [2] and 122% in experiment [3]. Also, the fluorescence slope in experiment [4] was -0.38 (inactive). In addition, the NADPH fluorescence slope in experiment [5] is 8.1e-07 (inactive). Besides, in experiment [6], the slope was 0.00734 (inactive).

Take `O=S(c1ccsc1)c1ccsc1`: the cell count in experiment [1] came out at 444. In addition, the inhibition in experiment [1] was 6.5% (inactive); in experiment [3], 13% (inactive); in experiment [7] it was 19.8% (inactive); in experiment [8], 26.3% (inactive). In experiment [2], the inhibition of aggregation was 1.4% (inactive). The results for the nuclei count in experiment [2] and in experiment [3] were 95.8% and 99.8%, respectively. In addition, in experiment [4], the fluorescence slope was -0.497 (inactive). In experiment [5], the NADPH fluorescence slope was -4.1e-05 (inactive). The slope in experiment [6] was 0.00527 (inactive).

Consider `CC1(C)CC(=O)CC(C2(O)C(=O)N(Cc3ccccc3)c3ccccc32)O1` (centres undefined), for which the cell count in experiment [1] turned out to be 500. In addition, the inhibition in experiment [1] is -2.4% (inactive); in experiment [3] it was -9.4% (inactive); in experiment [7], -9.58% (inactive); in experiment [8], -5.31% (inactive). Also, the inhibition of aggregation in experiment [2] was -3.9% (inactive). In addition, the nuclei count in experiment [2] is 82.2%; in experiment [3], 120%. In addition, in experiment [4], the fluorescence slope is -0.548 (inactive). For the same compound, the NADPH fluorescence slope in experiment [5] is 1.3e-05 (inactive). Further, the slope in experiment [6] was 0.00527 (inactive).

Take `O=C(NCc1cccs1)c1cc2c(s1)-c1ccccc1OC2`: the cell count in experiment [1] is 674. The inhibition in experiment [1] is 1.6% (inactive); in experiment [3], -49.2% (inactive); in experiment [7] it was -42% (inactive); in experiment [8], -187% (inactive). Besides, the inhibition of aggregation in experiment [2] is -25.1% (inactive). For the same compound, the results for the nuclei count in experiment [2] and in experiment [3] were 98.2% and 108%, respectively. Further, in experiment [4], the fluorescence slope is -0.122 (inactive). The NADPH fluorescence slope in experiment [5] is -3.3e-06 (inactive). In experiment [6], the slope was 0.00728 (inactive).

Regarding `CC(C)Cc1nc(S(=O)(=O)c2ccc(Cl)cc2)c(N2CCOCC2)o1`, in experiment [1], the cell count is 570. The inhibition is -12.7% (inactive) in experiment [1], -14.6% (inactive) in experiment [3], 13.7% (inactive) in experiment [7] and 12.7% (inactive) in experiment [8]. The inhibition of aggregation in experiment [2] was -12.7% (inactive). The nuclei count was found to be 119% in experiment [2] and 105% in experiment [3]. Moreover, the fluorescence slope in experiment [4] is -0.612 (inactive). For the same compound, the NADPH fluorescence slope in experiment [5] is -4.1e-05 (inactive). Moreover, in experiment [6], the slope is 0.00543 (inactive).

For the compound `CC(C)COc1ccc(C2NC(=O)NC2=O)cc1` (centres undefined), the cell count in experiment [1] is 718. The inhibition is -10.2% (inactive) in experiment [1], 74.1% (inactive) in experiment [3], 1.04% (inactive) in experiment [7] and 19.9% (inactive) in experiment [8]. Besides, the inhibition of aggregation in experiment [2] is -12.5% (inactive). Moreover, the values for the nuclei count in experiment [2] and in experiment [3] were 117% and 91.5%, respectively. Moreover, the fluorescence slope in experiment [4] is -0.452 (inactive). In addition, the NADPH fluorescence slope in experiment [5] is -2.2e-05 (inactive). In experiment [6], the slope was 0.00367 (inactive).
